Among the data in PubChem BioAssay (NCATS) are activity, negative = inhibition and Potency values, retold here.

Records with an inconclusive call do not appear. Calls of active or inactive are those of the source.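 Rule for the calls, unless noted: active = compounds whose dose series gives a full or clear partial fitted curve of increased nuclear translocation; inconclusive = weak partial curve or effect only at the top dose; inactive = no dose-dependent translocation response.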

Tested on in one assay: not listed separately
Briefly: Stat Signaling Pathway (AID 446; active = well fitted curve in either direction with a large enough effect, not every such curve was filed as active;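 note: ME-180 cervical cancer cells given 40 pM IL-6 alongside compound; SIE-controlled beta-lactamase reporter measured as 460/530 nm FRET emission ratio; % is set by controls: 0 for no effect and ±100 for the full control effect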). As to conditions: ME-180 (cervical carcinoma) SIE beta-lactamase reporter, IL-6 stimulated, 5 h; at 17.2 µM (top of the series) unless noted. The method in brief:
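Emission at 460 and 530 nm (excitation 405 nm) reports SIE-controlled beta-lactamase in ME-180 cells. Cells received compound with 40 pM IL-6 for 5 hrs at 37 C; data scaled between 300 pM IL-6 and 125 nM JAK-inhibitor controls.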
For the compound `Cc1[nH]nc2c1C(CCc1ccccc1)C(C#N)=C(N)O2` (stereo not given), the activity, negative = inhibition was -1.82% (inactive).
Take `CC(Sc1ccc2ccccc2n1)C(=O)O` (stereo not given): the activity, negative = inhibition was 5.88% (inactive).
On to `O=S1CCCSC1c1cccnc1` (stereo not given), for which the activity, negative = inhibition is 2.7% (inactive).
On to `Clc1nc(-c2n[nH]nc2Cl)n[nH]1`, for which the activity, negative = inhibition is 5.38% (inactive).
Consider `CC(=O)C1=C(O)C(=O)N(Cc2cccnc2)C1c1ccccc1Cl` (stereo not given), for which the activity, negative = inhibition is 1.82% (inactive).
Same read-out and setting: the same measure for `CCOC(=O)c1[nH]c2ccc(OC)cc2c1NC(=O)CCN1CCCC(C)C1` (stereo not given): 3.31% (inactive); for `COc1ccc(C(=O)/C=C/Nc2cccc(C)n2)cc1OC`: 0.139% (inactive).
For the compound `CS(=O)(=O)CCC(C(=O)n1nnc2ccccc21)N1C(=O)c2ccccc2C1=O` (stereo not given), the activity, negative = inhibition was -20.7% (inactive).
For `CNC(=O)C1CC(=O)N(Cc2ccccc2)C(=Nc2ccc(OC)cc2)S1` (stereo not given), the activity, negative = inhibition is -6.63% (inactive).
Turning to `NC(=O)c1cc(-c2ccccc2)nc(Oc2ccccc2)n1`, the activity, negative = inhibition was -5.87% (inactive).
For the compound `Nc1ccc2ncccc2c1N`, the activity, negative = inhibition was -11.2% (inactive).
The same measure, in the same setting: the same measure for `CC1(C)Cc2c(sc3ncn4nc(-c5ccco5)nc4c23)CO1`: -2.67% (inactive); for `C=CCOc1nc2c(c(=O)n(C)c(=O)n2C)n1Cc1ccc(Cl)cc1`: -5.11% (inactive); for `CC(C)Cc1nc(N2CCOCC2)c(C#N)c2c1COC(C)(C)C2`: 4.57% (inactive).
With `Oc1ccc2c(c1)C1CCCC1(N1CCOCC1)O2` (stereo not given), the activity, negative = inhibition is 2.31% (inactive).
For the compound `COc1ccc(NC(=O)Nc2cccc(C(=O)N3CCOCC3)c2)cc1OC`, the activity, negative = inhibition is 0.00442% (inactive).
With `CCc1cc(=O)oc2cc(C)c(CN3CCCC3)c(O)c12`, the activity, negative = inhibition is -10.7% (inactive).
Still for that read-out and setting: the same measure for `C=CCNc1sc(C(=O)C2CC2)c(N)c1C#N`: -6.27% (inactive); for `Cn1ncc2c(Nc3ccccc3Br)ncnc21`: -3.41% (inactive).
On to `CCCCOc1ccc(-c2nnc(N)s2)cc1`, for which the activity, negative = inhibition is 10.7% (inactive).
Same read-out and setting: the same measure for `N#CCCSc1nc(N2CCOCC2)c2c(c1C#N)CCCC2`: -12.4% (inactive); for `COc1cccc(/C=C2/CN(C)CC3=C2OC(N)=C(C#N)C3c2cccc(OC)c2)c1` (stereo not given): -1.9% (inactive).
Consider `COc1ccc(OC)c2c1CCC2=O`, for which the activity, negative = inhibition was 6.79% (inactive).
Consider `O=c1/c(=C/c2ccccn2)sc2n1CN(c1ccccc1)CN=2`, for which the activity, negative = inhibition is 5.04% (inactive).
Consider `CC(=O)c1cc(C#N)c(SCc2ccncc2)nc1C`, for which the activity, negative = inhibition was -3.61% (inactive).
For the compound `CC1(C)CC(=O)C2=C(C1)OC(N)=C(C#N)C21C(=O)N(CN2CCOCC2)c2ccccc21` (stereo not given), the activity, negative = inhibition was 5.03% (inactive).
Consider `COc1cccc(OC)c1C(=O)Nc1nc2ccc(S(C)(=O)=O)cc2s1`, for which the activity, negative = inhibition was -10.6% (inactive).
The same measure, in the same setting: the same measure for `Cc1ccc2c(=O)c(CN(C)C3CCN(C)CC3)c(C)[nH]c2c1C`: 5.33% (inactive); for `C=CCn1c(-c2ccccc2)n[nH]c1=S`: 3.46% (inactive).
In the case of `CN(C)c1ccc(C=NCCC2(O)CCOC(C)(C)C2)cc1` (stereo not given), the activity, negative = inhibition is -0.198% (inactive).
Take `CCC(CC)n1[nH]c(=O)cc1N`: the activity, negative = inhibition is 2.51% (inactive).
As for `Cn1c(OCc2ccc3c(c2)OCO3)nc2c1c(=O)n(Cc1cccc(Cl)c1)c(=O)n2C`, the activity, negative = inhibition was -6.64% (inactive).
On the same count and under the same terms, the same measure for `COC(=O)C1=C(C)N=C2SC(C)C(=O)N2C1c1ccc(C(=O)OC)cc1` (stereo not given): -11.1% (inactive); for `C=CCNc1nc(N2CCOCC2)c(C#N)c2c1CN(C)CC2`: 2.07% (inactive).
`COC(=O)CSCC(=O)Nc1cc2c(cc1C(C)=O)OCO2`: the activity, negative = inhibition is 9.85% (inactive).
Regarding `COc1cccc(-c2nnc3sc(-c4ccc(Cl)cc4)nn23)c1`, the activity, negative = inhibition was 11.1% (inactive).
`CCOc1nc(-c2ccncc2)nc2ccccc12`: the activity, negative = inhibition is -6.2% (inactive).
Take `COCCN(C(=O)Nc1ccccc1)c1ccccc1C`: the activity, negative = inhibition was 6.32% (inactive).
For the compound `CCOC(=O)C(C#N)C(Cc1ccccc1)c1ccco1` (stereo not given), the activity, negative = inhibition was -9.08% (inactive).
As to `COc1ccc2[nH]c(C)c(C(=O)CN3CC(C)OC(C)C3)c2c1` (stereo not given), the activity, negative = inhibition was 2.01% (inactive).

The target in another assay is Glucocorticoid receptor (Homo sapiens) (UniProt P04150). The assay can be described thus: GR-GFP Redistribution (AID 450). Note: potency is the fitted concentration of half-maximal effect. As to conditions: U2OS GR-GFP nuclear translocation, laser cytometry, 2 h; series mostly up to 20.6 µM.
Sequence of Glucocorticoid receptor (Homo sapiens) (P04150 whole entry, looked up): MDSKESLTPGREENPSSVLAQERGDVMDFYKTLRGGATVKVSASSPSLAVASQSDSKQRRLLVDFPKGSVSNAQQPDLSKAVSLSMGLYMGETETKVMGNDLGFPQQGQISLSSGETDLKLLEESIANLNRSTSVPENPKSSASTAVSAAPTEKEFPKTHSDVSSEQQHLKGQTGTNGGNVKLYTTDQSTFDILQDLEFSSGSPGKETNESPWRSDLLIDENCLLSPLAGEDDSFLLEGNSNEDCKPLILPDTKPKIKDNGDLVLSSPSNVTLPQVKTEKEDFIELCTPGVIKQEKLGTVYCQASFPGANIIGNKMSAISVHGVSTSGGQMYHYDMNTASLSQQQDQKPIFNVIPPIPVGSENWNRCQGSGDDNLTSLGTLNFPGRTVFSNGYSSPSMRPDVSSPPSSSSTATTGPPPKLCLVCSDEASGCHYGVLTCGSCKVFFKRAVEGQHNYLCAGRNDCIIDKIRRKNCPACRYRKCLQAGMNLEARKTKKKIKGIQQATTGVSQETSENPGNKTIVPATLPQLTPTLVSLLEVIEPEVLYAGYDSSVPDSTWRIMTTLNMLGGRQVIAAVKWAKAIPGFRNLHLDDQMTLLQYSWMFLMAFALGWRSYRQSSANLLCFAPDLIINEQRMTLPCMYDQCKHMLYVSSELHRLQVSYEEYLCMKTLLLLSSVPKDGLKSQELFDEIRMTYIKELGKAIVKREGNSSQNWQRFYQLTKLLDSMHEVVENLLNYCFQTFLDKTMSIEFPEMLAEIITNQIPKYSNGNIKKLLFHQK
`Cc1[nH]nc2c1C(CCc1ccccc1)C(C#N)=C(N)O2` (stereo not given): the Potency is > 20.6 µM (inactive).
As for `CC(Sc1ccc2ccccc2n1)C(=O)O` (stereo not given), the Potency was > 20.6 µM (inactive).
`O=S1CCCSC1c1cccnc1` (stereo not given): the Potency is > 20.6 µM (inactive).
With `Clc1nc(-c2n[nH]nc2Cl)n[nH]1`, the Potency is > 20.6 µM (inactive).
Consider `CC(=O)C1=C(O)C(=O)N(Cc2cccnc2)C1c1ccccc1Cl` (stereo not given), for which the Potency is > 20.6 µM (inactive).
In the case of `CCOC(=O)c1[nH]c2ccc(OC)cc2c1NC(=O)CCN1CCCC(C)C1` (stereo not given), the Potency was > 20.6 µM (inactive).
Regarding `COc1ccc(C(=O)/C=C/Nc2cccc(C)n2)cc1OC`, the Potency was > 20.6 µM (inactive).
Same read-out and setting: the same measure for `CS(=O)(=O)CCC(C(=O)n1nnc2ccccc21)N1C(=O)c2ccccc2C1=O` (stereo not given): > 20.6 µM (inactive); for `CNC(=O)C1CC(=O)N(Cc2ccccc2)C(=Nc2ccc(OC)cc2)S1` (stereo not given): > 20.6 µM (inactive); for `NC(=O)c1cc(-c2ccccc2)nc(Oc2ccccc2)n1`: > 20.6 µM (inactive).
As for `Nc1ccc2ncccc2c1N`, the Potency is > 20.6 µM (inactive).
As for `CC1(C)Cc2c(sc3ncn4nc(-c5ccco5)nc4c23)CO1`, the Potency is > 20.6 µM (inactive).
On to `C=CCOc1nc2c(c(=O)n(C)c(=O)n2C)n1Cc1ccc(Cl)cc1`, for which the Potency is > 20.6 µM (inactive).
For `CC(C)Cc1nc(N2CCOCC2)c(C#N)c2c1COC(C)(C)C2`, the Potency is > 20.6 µM (inactive).
As for `Oc1ccc2c(c1)C1CCCC1(N1CCOCC1)O2` (stereo not given), the Potency was > 20.6 µM (inactive).
Regarding `COc1ccc(NC(=O)Nc2cccc(C(=O)N3CCOCC3)c2)cc1OC`, the Potency was > 20.6 µM (inactive).
On to `CCc1cc(=O)oc2cc(C)c(CN3CCCC3)c(O)c12`, for which the Potency was > 20.6 µM (inactive).
Consider `C=CCNc1sc(C(=O)C2CC2)c(N)c1C#N`, for which the Potency was > 20.6 µM (inactive).
Turning to `Cn1ncc2c(Nc3ccccc3Br)ncnc21`, the Potency is > 20.6 µM (inactive).
As to `CCCCOc1ccc(-c2nnc(N)s2)cc1`, the Potency was > 20.6 µM (inactive).
On the same count and under the same terms, the same measure for `N#CCCSc1nc(N2CCOCC2)c2c(c1C#N)CCCC2`: > 20.6 µM (inactive); for `COc1cccc(/C=C2/CN(C)CC3=C2OC(N)=C(C#N)C3c2cccc(OC)c2)c1` (stereo not given): > 20.6 µM (inactive); for `COc1ccc(OC)c2c1CCC2=O`: > 20.6 µM (inactive).
As to `O=c1/c(=C/c2ccccn2)sc2n1CN(c1ccccc1)CN=2`, the Potency was > 20.6 µM (inactive).
For the compound `CC(=O)c1cc(C#N)c(SCc2ccncc2)nc1C`, the Potency is > 20.6 µM (inactive).
On the same count and under the same terms, the same measure for `CC1(C)CC(=O)C2=C(C1)OC(N)=C(C#N)C21C(=O)N(CN2CCOCC2)c2ccccc21` (stereo not given): > 20.6 µM (inactive).
For `COc1cccc(OC)c1C(=O)Nc1nc2ccc(S(C)(=O)=O)cc2s1`, the Potency was > 20.6 µM (inactive).
On to `Cc1ccc2c(=O)c(CN(C)C3CCN(C)CC3)c(C)[nH]c2c1C`, for which the Potency is > 20.6 µM (inactive).
Consider `C=CCn1c(-c2ccccc2)n[nH]c1=S`, for which the Potency is > 20.6 µM (inactive).
As for `CN(C)c1ccc(C=NCCC2(O)CCOC(C)(C)C2)cc1` (stereo not given), the Potency is > 20.6 µM (inactive).
For `CCC(CC)n1[nH]c(=O)cc1N`, the Potency is > 20.6 µM (inactive).
In the case of `Cn1c(OCc2ccc3c(c2)OCO3)nc2c1c(=O)n(Cc1cccc(Cl)c1)c(=O)n2C`, the Potency is > 20.6 µM (inactive).
`COC(=O)C1=C(C)N=C2SC(C)C(=O)N2C1c1ccc(C(=O)OC)cc1` (stereo not given): the Potency is > 20.6 µM (inactive).
Consider `C=CCNc1nc(N2CCOCC2)c(C#N)c2c1CN(C)CC2`, for which the Potency was > 20.6 µM (inactive).
`COC(=O)CSCC(=O)Nc1cc2c(cc1C(C)=O)OCO2`: the Potency was > 20.6 µM (inactive).
Consider `COc1cccc(-c2nnc3sc(-c4ccc(Cl)cc4)nn23)c1`, for which the Potency is > 20.6 µM (inactive).
On to `CCOc1nc(-c2ccncc2)nc2ccccc12`, for which the Potency was > 20.6 µM (inactive).
Turning to `COCCN(C(=O)Nc1ccccc1)c1ccccc1C`, the Potency was > 20.6 µM (inactive).
As for `CCOC(=O)C(C#N)C(Cc1ccccc1)c1ccco1` (stereo not given), the Potency is > 20.6 µM (inactive).
With `COc1ccc2[nH]c(C)c(C(=O)CN3CC(C)OC(C)C3)c2c1` (stereo not given), the Potency was > 20.6 µM (inactive).
